ChEMBL document CHEMBL1961873, “Compounds: GSK PKIS; Assays: Nanosyn kinase panel” (2012)

Experiments:
[1] = molecular target: T1, Serine/threonine-protein kinase TBK1 (Homo sapiens) (UniProt Q9UHD2); details: at 1 µM;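 further: values are mean inhibition of TBK1, screened as part of the GSK published kinase inhibitor set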
T1 sequence (whole entry): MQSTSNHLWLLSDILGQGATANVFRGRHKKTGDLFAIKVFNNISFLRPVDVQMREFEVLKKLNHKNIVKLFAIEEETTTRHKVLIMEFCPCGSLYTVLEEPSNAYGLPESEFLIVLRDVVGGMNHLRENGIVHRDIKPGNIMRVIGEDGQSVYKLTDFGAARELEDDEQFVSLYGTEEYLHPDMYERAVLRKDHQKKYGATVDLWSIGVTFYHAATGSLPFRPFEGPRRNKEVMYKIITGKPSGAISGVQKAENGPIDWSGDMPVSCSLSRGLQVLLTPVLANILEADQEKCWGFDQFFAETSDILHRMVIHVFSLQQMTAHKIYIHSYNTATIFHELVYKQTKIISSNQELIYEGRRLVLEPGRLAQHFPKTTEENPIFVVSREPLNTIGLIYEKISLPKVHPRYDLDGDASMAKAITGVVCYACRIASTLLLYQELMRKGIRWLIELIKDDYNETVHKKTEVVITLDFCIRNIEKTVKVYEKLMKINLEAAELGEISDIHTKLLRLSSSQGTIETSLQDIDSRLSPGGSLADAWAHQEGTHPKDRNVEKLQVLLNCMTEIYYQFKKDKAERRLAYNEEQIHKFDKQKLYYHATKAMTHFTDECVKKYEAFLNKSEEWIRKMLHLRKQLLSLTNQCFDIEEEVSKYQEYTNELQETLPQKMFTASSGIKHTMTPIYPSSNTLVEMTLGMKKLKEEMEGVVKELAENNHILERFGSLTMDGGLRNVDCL

[2] = molecular target: T2, Testis-specific serine/threonine-protein kinase 1 (Homo sapiens) (UniProt Q9BXA7); details: at 0.1 µM
T2 sequence (whole entry): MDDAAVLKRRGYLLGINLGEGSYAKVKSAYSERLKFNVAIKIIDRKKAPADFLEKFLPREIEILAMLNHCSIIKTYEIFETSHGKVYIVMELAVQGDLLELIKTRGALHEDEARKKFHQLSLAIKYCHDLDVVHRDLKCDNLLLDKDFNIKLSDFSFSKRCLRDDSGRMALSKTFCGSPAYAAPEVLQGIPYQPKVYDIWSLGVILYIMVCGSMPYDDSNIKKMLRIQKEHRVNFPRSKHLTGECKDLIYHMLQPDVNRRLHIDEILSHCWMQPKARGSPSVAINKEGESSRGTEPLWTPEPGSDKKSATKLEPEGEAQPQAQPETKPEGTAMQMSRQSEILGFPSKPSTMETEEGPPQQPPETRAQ

[3] = molecular target: T2, Testis-specific serine/threonine-protein kinase 1 (Homo sapiens); details: at 1 µM
[4] = molecular target: T3, Testis-specific serine/threonine-protein kinase 2 (Homo sapiens) (UniProt Q96PF2); details: at 0.1 µM
T3 sequence (whole entry): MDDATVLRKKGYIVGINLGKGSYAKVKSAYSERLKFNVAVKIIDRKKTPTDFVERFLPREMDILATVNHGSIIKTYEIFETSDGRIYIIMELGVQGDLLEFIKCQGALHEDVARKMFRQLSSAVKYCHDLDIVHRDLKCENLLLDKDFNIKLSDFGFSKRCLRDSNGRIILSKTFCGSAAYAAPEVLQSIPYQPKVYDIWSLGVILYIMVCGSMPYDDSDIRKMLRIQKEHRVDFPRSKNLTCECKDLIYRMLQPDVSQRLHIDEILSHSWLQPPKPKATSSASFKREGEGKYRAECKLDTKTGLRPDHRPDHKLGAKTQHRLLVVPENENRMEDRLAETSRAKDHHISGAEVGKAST

[5] = molecular target: T3, Testis-specific serine/threonine-protein kinase 2 (Homo sapiens); details: at 1 µM
[6] = molecular target: Casein kinase I isoform alpha (Homo sapiens) (UniProt P48729); details: at 0.1 µM
Casein kinase I isoform alpha (Homo sapiens), sequence (P48729 2-337 limits assumed): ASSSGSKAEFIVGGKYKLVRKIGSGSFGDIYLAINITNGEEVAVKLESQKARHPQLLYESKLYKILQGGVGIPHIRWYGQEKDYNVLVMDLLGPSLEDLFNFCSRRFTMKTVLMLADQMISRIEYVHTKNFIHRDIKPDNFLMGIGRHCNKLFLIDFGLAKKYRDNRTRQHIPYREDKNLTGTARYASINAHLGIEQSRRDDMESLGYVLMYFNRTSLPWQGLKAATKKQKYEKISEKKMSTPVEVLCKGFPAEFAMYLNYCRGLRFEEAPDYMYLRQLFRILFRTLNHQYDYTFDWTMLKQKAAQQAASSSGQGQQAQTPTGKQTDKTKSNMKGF

[7] = molecular target: Casein kinase I isoform alpha (Homo sapiens) (UniProt P48729); details: at 1 µM
[8] = molecular target: Casein kinase I isoform gamma-1 (Homo sapiens) (UniProt Q9HCP0); details: at 0.1 µM
Casein kinase I isoform gamma-1 (Homo sapiens), sequence (Q9HCP0 whole entry, looked up, canonical isoform): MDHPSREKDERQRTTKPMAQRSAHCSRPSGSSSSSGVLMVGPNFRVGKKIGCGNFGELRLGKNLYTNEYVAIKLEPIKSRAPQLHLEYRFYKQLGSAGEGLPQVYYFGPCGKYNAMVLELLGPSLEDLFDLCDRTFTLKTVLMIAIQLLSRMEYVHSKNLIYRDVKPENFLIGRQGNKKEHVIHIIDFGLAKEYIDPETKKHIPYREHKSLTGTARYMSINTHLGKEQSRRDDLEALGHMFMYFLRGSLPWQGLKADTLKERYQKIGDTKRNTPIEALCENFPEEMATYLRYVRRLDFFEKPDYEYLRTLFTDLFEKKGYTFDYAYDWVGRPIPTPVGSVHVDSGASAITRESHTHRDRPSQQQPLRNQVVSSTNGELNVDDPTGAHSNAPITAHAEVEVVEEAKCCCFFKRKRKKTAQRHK

[9] = molecular target: Casein kinase I isoform gamma-1 (Homo sapiens) (UniProt Q9HCP0); details: at 1 µM
[10] = molecular target: Casein kinase I isoform gamma-2 (Homo sapiens) (UniProt P78368); details: at 0.1 µM
Casein kinase I isoform gamma-2 (Homo sapiens), sequence (P78368 whole entry, looked up, canonical isoform): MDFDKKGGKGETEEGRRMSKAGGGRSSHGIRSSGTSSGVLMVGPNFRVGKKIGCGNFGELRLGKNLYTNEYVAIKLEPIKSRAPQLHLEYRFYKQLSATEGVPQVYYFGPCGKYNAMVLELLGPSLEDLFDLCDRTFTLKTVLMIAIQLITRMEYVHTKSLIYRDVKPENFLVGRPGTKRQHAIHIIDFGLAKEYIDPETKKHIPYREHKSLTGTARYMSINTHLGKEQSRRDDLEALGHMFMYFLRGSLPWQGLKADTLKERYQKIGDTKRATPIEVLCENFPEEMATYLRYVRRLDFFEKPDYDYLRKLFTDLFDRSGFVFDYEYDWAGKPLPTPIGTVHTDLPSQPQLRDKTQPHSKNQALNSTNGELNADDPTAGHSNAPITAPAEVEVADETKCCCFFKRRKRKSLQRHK

[11] = molecular target: Casein kinase I isoform gamma-2 (Homo sapiens) (UniProt P78368); details: at 1 µM
[12] = molecular target: Casein kinase I isoform gamma-3 (Homo sapiens) (UniProt Q9Y6M4); details: at 0.1 µM
Casein kinase I isoform gamma-3 (Homo sapiens), sequence (Q9Y6M4 whole entry, looked up, canonical isoform): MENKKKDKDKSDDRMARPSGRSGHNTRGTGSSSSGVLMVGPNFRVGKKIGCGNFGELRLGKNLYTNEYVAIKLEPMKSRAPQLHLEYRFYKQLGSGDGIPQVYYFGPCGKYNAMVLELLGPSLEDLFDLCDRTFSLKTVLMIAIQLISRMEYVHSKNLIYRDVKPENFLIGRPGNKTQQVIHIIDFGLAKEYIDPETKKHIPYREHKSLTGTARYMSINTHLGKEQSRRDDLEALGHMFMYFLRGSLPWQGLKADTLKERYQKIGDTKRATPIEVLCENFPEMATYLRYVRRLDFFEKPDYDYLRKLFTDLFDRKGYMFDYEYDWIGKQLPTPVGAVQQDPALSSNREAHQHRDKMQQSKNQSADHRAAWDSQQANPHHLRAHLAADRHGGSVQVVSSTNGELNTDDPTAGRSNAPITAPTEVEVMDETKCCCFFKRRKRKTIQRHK

[13] = molecular target: Casein kinase I isoform gamma-3 (Homo sapiens) (UniProt Q9Y6M4); details: at 1 µM
[14] = molecular target: Cyclin-dependent kinase 1 (Homo sapiens) (UniProt P06493); details: at 0.1 µM
Cyclin-dependent kinase 1 (Homo sapiens), sequence (P06493 whole entry, looked up): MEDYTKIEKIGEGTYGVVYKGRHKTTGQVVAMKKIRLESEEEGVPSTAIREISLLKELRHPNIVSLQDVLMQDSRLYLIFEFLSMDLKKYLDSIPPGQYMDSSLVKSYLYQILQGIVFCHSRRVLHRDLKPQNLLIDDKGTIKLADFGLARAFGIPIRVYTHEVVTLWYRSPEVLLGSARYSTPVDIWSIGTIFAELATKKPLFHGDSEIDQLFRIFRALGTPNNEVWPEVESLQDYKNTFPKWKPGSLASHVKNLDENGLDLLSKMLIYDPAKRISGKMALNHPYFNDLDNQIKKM

[15] = molecular target: Cyclin-dependent kinase 1 (Homo sapiens) (UniProt P06493); details: at 1 µM
[16] = molecular target: Cyclin-dependent kinase 2 (Homo sapiens) (UniProt P24941); details: at 0.1 µM
[17] = molecular target: Cyclin-dependent kinase 2 (Homo sapiens) (UniProt P24941); details: at 1 µM
[18] = molecular target: Cyclin-dependent kinase 2 (Homo sapiens) (UniProt P24941); details: at 0.1 µM; remark: listed apart in the source
[19] = molecular target: Cyclin-dependent kinase 2 (Homo sapiens) (UniProt P24941); details: at 1 µM; remark: listed apart in the source
[20] = molecular target: CDK3/Cyclin E (Homo sapiens) (UniProt P24864+Q00526); details: at 0.1 µM;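 further: reported percentages are mean inhibition values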
CDK3/Cyclin E (Homo sapiens), sequence (P24864 whole entry, looked up): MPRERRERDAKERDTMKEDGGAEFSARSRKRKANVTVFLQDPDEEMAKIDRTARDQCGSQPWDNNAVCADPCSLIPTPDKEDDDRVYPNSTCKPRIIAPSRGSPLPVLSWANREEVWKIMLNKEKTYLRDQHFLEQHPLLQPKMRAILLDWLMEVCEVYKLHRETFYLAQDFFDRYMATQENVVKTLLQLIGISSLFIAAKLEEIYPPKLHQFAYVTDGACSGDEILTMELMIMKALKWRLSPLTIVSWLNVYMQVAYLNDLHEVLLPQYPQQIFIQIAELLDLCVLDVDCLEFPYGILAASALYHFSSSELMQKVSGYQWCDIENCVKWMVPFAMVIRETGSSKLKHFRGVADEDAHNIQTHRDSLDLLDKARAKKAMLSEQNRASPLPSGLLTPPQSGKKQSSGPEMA
CDK3/Cyclin E (Homo sapiens), sequence (Q00526 whole entry, looked up): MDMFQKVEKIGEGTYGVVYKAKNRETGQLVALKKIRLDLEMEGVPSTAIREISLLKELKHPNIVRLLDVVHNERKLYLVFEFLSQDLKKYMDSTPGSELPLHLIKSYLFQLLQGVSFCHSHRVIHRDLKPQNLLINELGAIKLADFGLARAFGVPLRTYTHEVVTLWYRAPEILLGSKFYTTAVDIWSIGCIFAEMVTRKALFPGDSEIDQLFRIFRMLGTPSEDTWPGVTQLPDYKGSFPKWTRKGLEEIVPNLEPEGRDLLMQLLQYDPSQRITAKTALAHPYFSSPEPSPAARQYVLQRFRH

| Compound | inhibition [1] [%] | inhibition [2] [%] | inhibition [3] [%] | inhibition [4] [%] | inhibition [5] [%] | inhibition [6] [%] | inhibition [7] [%] | inhibition [8] [%] | inhibition [9] [%] | inhibition [10] [%] | inhibition [11] [%] | inhibition [12] [%] | inhibition [13] [%] | inhibition [14] [%] | inhibition [15] [%] | inhibition [16] [%] | inhibition [17] [%] | inhibition [18] [%] | inhibition [19] [%] | inhibition [20] [%] |
| --- | --- | --- | --- | --- | --- | --- | --- | --- | --- | --- | --- | --- | --- | --- | --- | --- | --- | --- | --- | --- |
| COc1ccc2cc(-c3c(-c4ccncc4)nc(-c4ccc([S+](C)[O-])cc4)n3C)ccc2c1 (stereo not given) | 3.63 | 3.26 | 1.1 | -0.32 | -0.74 | 1.18 | 3.66 | 3.32 | 2.97 | 2 | 2.6 | 1.16 | 3.28 | 0.99 | 2.01 | 1.21 | 1.86 | 3.23 | 3.44 | 4.02 |
| Cc1cccc(-c2n[nH]cc2-c2ccc3ncccc3n2)n1 | -2.11 | 0.8 | 0.75 | -0.09 | 1.08 | 1.85 | 1.42 | 0.4 | 1.1 | 0.55 | 0.49 | 0.08 | 1.59 | 0.3 | 2.06 | 0.57 | -1.61 | 0.23 | 0.63 | 0.85 |
| O=C1NC(=O)C(N2CCc3ccccc32)=C1c1ccc(Cl)cc1 | 5.62 | 3.65 | 2.94 | 1.38 | 0.39 | 4.4 | 5.22 | 4.48 | 5.14 | 2.83 | 5.08 | 4.47 | 3.56 | 1.77 | 3.26 | -1.05 | 0.31 | 5.31 | 6.11 | 3.85 |
| Cc1ccc(NC(=O)c2ccnc(N3CCCC3)c2)cc1-c1ccc(C(=O)NCC2CC2)cc1 | 8.32 | 3.77 | 3.59 | 1.08 | 1.39 | 5.28 | 2.01 | 0.99 | 3.3 | -0.87 | 2.39 | 0.96 | 2.49 | -0.58 | 2.14 | -0.92 | 2.88 | 6.57 | 6.44 | 9.73 |
| Fc1cccc(COc2ccc(Nc3ncnc4sc(-c5cccs5)cc34)cc2Cl)c1 | 2.3 | 0.6 | 1.28 | 0.22 | 0 | -0.37 | 2.33 | 0.39 | -0.08 | 0.42 | 0.26 | -0.15 | 0.1 | 0.75 | 1.12 | -0.17 | 1.85 | 3.98 | 2.92 | -0.06 |
| CN1CCC(C(=O)Nc2n[nH]c3nnc(-c4ccccc4)cc23)CC1 | 3.05 | 5.87 | 6.95 | 3.85 | 6.08 | 2.13 | 4 | 5.08 | 5.43 | 3.51 | 6.16 | 2.15 | 4.71 | 1.44 | 9.39 | 1.83 | 5.99 | 5.55 | 7.79 | 5.12 |
